# D1 ag: agonists of human D1 dopamine receptor; P21728; HEK293 T-REx D1 cells, calcium flux, agonist mode; activation, % at 2 µM; AID 504660; 360,000 tested, 1% active; in the data active = activation above about 30%; also: 0% is about no effect
# Target sequence (P21728 whole entry, looked up): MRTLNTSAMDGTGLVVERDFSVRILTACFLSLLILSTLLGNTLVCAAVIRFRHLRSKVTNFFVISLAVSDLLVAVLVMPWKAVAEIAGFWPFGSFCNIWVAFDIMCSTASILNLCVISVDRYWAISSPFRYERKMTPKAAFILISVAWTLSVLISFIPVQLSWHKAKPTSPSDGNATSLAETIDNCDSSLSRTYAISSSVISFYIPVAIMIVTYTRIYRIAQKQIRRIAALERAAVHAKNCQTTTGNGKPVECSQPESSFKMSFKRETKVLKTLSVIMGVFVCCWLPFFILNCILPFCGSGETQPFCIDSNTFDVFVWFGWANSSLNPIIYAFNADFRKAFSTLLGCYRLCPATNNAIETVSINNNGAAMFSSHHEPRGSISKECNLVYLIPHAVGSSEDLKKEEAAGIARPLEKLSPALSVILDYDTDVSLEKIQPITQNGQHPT
#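 Tetracycline-induced HEK293 TREx D1 cells, force-coupled to calcium signalling, were dye-loaded with a no-wash calcium kit. Compound was pin-added after a 10 s baseline. Fluorescence was read kinetically at 1 cycle/s for 180 s, with calcium rises flagged as agonism.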
# D1 antagonist: blocks dopamine activation of the human D1 receptor; P21728; AID 504652; activity change, negative = inhibition, % at 10 µM; HEK293 TREx D1 cells, calcium flux, dopamine EC80; stronger effect = lower value; 360,000 tested, 3.2% active; in the data active = activity change below about -30%; also: % is scaled to controls: 0 for no effect and ±100 for the full control effect
#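 Tetracycline-induced HEK293 T-REx cells with force-coupled D1 receptor were loaded with a no-wash calcium dye. Compound was added after a 10 s baseline and read kinetically for 180 s; EC80 dopamine was then added and calcium flux followed another 180 s.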
# D3 ag: agonists of human D3 dopamine receptor; AID 652048; P35462; max activation, %; 410,000 tested, 0.58% active; D3R DiscoveRx beta-arrestin cells, luminescence, 90 min; in the data active = max activation above about 30%; also: 0% is about no effect
#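 Agonist mode: compounds and dopamine controls were applied to plated cells for 90 min at 37 degrees C after an overnight attachment at 1500 cells/well. Luminescent read-out followed 30 - 60 minutes at room temperature with DiscoveRx detection reagent.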
# D1 PAM: enhances dopamine response at the human D1 receptor | HEK293 TREx D1 cells, calcium flux, dopamine EC20 potentiation | P21728 | potentiation, % at 10 µM | 360,000 tested, 0.036% active | AID 504651; in the data active = potentiation above about 30%; also: 0% is about no effect
# DRD3 antagonist: D3 dopamine receptor (human) antagonism; P35462; max response, negative = inhibition, %; D3R cells, DiscoveRx beta-arrestin luminescence, antagonist mode; stronger effect = lower value; 360,000 tested, 2.5% active; AID 652054; in the data active = max response below about -50%; inconclusive = no clear call, values can overlap the other calls; also: % is scaled to controls: 0 for no effect and ±100 for the full control effect
#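 Cells expressing the human receptor were seeded at 1500 cells/well, incubated overnight at 37 degrees C in 5% CO2, then exposed to library compounds with dopamine controls for 90 minutes at 37 degrees C before luminescent detection.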
# * hit, by the source's call; u = inconclusive; x = no result shown; ! = a repeat was not active. Compounds with a hit are over-represented: about 6% of the library has one in this group of screens.
SMILES,D1 ag,D1 antagonist,D3 ag,D1 PAM,DRD3 antagonist
CS(=O)(=O)N1CCCC(C(=O)c2cccc(Cl)c2)C1 (stereo not given),3,1,-5,-1,-12
O=C(NCCSc1ncc(-c2ccc(F)cc2)[nH]1)c1ccco1,4,-6,-8,-2,3
C[C@H]1C[C@H]2[C@@H]3CCC4=CC(=O)C=C[C@]4(C)[C@@]3(F)[C@@H](O)C[C@]2(C)[C@@]1(O)C(=O)CCl,x,x,-17,x,x
COc1ccc2c(c1)c(CC(=O)Nc1nnc(C3CC3)s1)c(C)n2C(=O)c1ccc(Cl)cc1,2,13,54*,-5,79
Cc1cc(C)c2c(n1)SCC(=O)N2CC(=O)Nc1cccc(C)c1C,2,-4,3,5,x
CCOC(=O)c1cccc(NC(=O)c2cc3sccc3n2Cc2ccc(Cl)cc2)c1,10,6,-19,-5,x
CCc1nn(C(CC)C(=O)NCc2cccc(OC)c2OC)c(=O)c2cc3occc3n12 (stereo not given),-2,1,-5,-3,-5
Cc1ccc(NC(=O)C2CCCN(c3ncnc4onc(C)c34)C2)c(Cl)c1 (stereo not given),14,-54*,10,-8,x
Cc1cc(C)cc(-n2c(C)cc(C(=O)CSc3nnnn3C)c2C)c1,41*,-11,-9,-6,u
CN1CCCC(CN2c3ccccc3Sc3ccccc32)C1 (stereo not given),42*,-23,-43,-5,3
Cc1ccc(-n2ncc3c(N4CCCC4)ncnc32)c(C)c1,0,5,-10,-4,u
CCOc1cccc(-c2nnc3sc(COc4ccccc4)nn23)c1,5,12,38*,0,22
N[C@H](C(=O)O)c1ccc(O)cc1,x,x,-7,x,x
O=C(CCC(=O)c1ccc(F)cc1)Nc1cc(Cl)cc(Cl)c1,20,-41*,-3,-3,32
Cc1cc(NC(=O)COC(=O)[C@H](Cc2c[nH]c3ccccc23)NC(=O)c2ccc(F)cc2)no1,6,-5,0,-6,-51*
Cc1ccc(C(=O)Nc2ccc(Oc3cccc(C(F)(F)F)c3)nc2)cc1,30,-31*,22,3,2
COc1ccc(OCCCNCCc2ccccc2)cc1,17,-11,-27,-9,-52*
CCN1C(=O)C(O)(CC(=O)c2ccc3c(c2)OCCO3)c2ccccc21 (stereo not given),5,4,3,x,35
NC(=O)NC(=O)COC(=O)c1cccnc1Nc1ccccc1F,5,4,3,0,-4
CC1CCN(CC(=O)N(C)c2c(N)n(Cc3ccccc3)c(=O)[nH]c2=O)CC1,-1,-5,-2,-5,6
CCOC(=O)Cc1cc(-c2ccccc2)nc2ccc3ccccc3c12,10,-36*,5,-12,27
Cc1ccc(NC(=O)c2cc3c(=O)n(Cc4ccco4)ccc3nc2C)cc1C,0,-9,65*,0,x
COc1ccc2sc(-c3ccc(N(C)C)cc3)c(C#CC(C)(C)O)c2c1,-1,x,20,-2,23
Nc1c(-c2nc(-c3ccc4c(c3)OCO4)cs2)c2ccccn2c1C(=O)c1ccccc1,0,-41*,1,1,x
CC(=O)OC1C=CCC2C(=O)c3cccc(O)c3C(O)C12 (stereo not given),x,x,2,x,12
SMILES,D1 ag,D1 antagonist,D3 ag,D1 PAM,DRD3 antagonist
Cc1ccc(S(=O)(=O)C2(C(=O)Nc3cccnc3)CC2)cc1,1,37,-6,5,-63*
CC1(N=Cc2cc(Cl)ccc2O)COP(=O)(Nc2ccccc2)OC1 (stereo not given),x,x,5,x,-2
CCCCCCCCCCCCCCCCCCOCC(COP(=O)([O-])OCC[N+](C)(C)C)OC (stereo not given),x,x,5,x,x
NC(N)=N/N=C/c1cccc([N+](=O)[O-])c1O,2,7,-14,-5,-15
Cc1ccc(S(=O)(=O)CCC(=O)N(C)C2CCCCC2)cc1,0,-42*,-7,-3,-29
CN(C)C(=O)N1CCN(S(=O)(=O)c2ccc3ccccc3c2)CC1,5,3,30*,-3,-11
O=C(Nc1ncccn1)c1cc([N+](=O)[O-])cc([N+](=O)[O-])c1,2,8,7,-1,2
CN(C(=O)c1cccc(NC(=O)Cc2cccc(NC(=O)C3CCN(C(=O)CCc4ccccc4)CC3)c2)c1)C1CC1,x,x,40*,x,10
COc1cc(C(=O)NCCSc2c(C)[nH]c3ccccc23)cc(OC)c1OC,2,-4,5,1,x
Cc1cccc(NC(=O)c2ccc(C(=O)c3ccccc3)cc2)n1,4,-35*,1,0,-1
COC(=O)C1=NN(C(=O)c2cccc(Cl)c2)C(O)(C(C)(C)C)C1 (stereo not given),31*,-15,11,-7,5
CCOc1ccc(NC(=O)c2oc3ccccc3c2NC(=O)C(C)(C)C)cc1,3,-3,8,3,x
CCCCNC(=O)C1CCN(C/C(C)=C/c2ccccc2)CC1,7,-1,-13,-3,-66*
C=CCSc1nnc(CC(OC)OC)n1-c1ccccc1,8,-37*,1,0,8
Cc1cc(C)n(C(=O)COc2ccccc2[N+](=O)[O-])n1,2,3,5,-3,22
O=C(C1CCN(c2ncnc3c2nc2n3CCCCC2)CC1)N1CCN(c2cccc(Cl)c2)CC1,7,-31*!,10,-2,60
Oc1ccc(N=Nc2ccc3c(c2)OCCO3)c2cccnc12,23,109,18,-2,u
Cc1nc(-[n+]2nc(-c3ccncc3)nn2-c2ccccc2)sc1C,x,x,-23,x,-102*
CC(C)Cc1ccc([C@H](C)C(=O)O)cc1,x,x,5,x,9
O=C1CN(C(=O)COC(=O)c2ccccc2Br)c2ccccc2N1,22,-16,-17,x,-55*
CNC(=O)c1ccc(OC2CSC2)cc1,2,-49*,1,-6,7
O=C(O)c1ccc(NC(=O)c2cn(-c3ccccc3)nc2-c2cccc(Cl)c2)cc1,-2,14,36*,-2,36
COc1cc2c(cc1OC)CN(Cc1cc(=O)oc3cc(C)c(C)cc13)CC2,-1,-9,42*,0,5
CC[C@@H]1/C=C(\C)C[C@H](C)C[C@H](OC)[C@H]2O[C@@](O)(C(=O)C(=O)N3CCCC[C@H]3C(=O)O[C@H](/C(C)=C/[C@@H]3CC[C@@H](Cl)[C@H](OC)C3)[C@H](C)[C@@H](O)CC1=O)[C@H](C)C[C@@H]2OC,x,x,-3,x,x
Cc1ccc(Cl)cc1-c1cc(C(=O)Nc2ccc(F)cc2)[nH]n1,x,x,-18,x,-85*
CCN(Cc1nc(-c2cccc(C)c2)no1)S(=O)(=O)c1ccc(C)cc1,11,2,5,2,x
COc1ccc(C(F)(F)F)cc1NC(=O)c1nc2nc(C)cc(C(F)F)n2n1,6,-1,6,1,20

# From PubChem BioAssay
